Rv3671c inh: Rv3671c (M. tuberculosis) protease inhibition; 320,000 compounds, 0.048% hits; P9WHR9; inhibition, % at 5.96 µM; in the data active = inhibition above about 38%;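 also: extracellular domain of Rv3671c used as enzyme; 0% = enzyme with DMSO and 100% = no enzyme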
Target sequence (P9WHR9 whole entry, looked up, the tested form may be a part): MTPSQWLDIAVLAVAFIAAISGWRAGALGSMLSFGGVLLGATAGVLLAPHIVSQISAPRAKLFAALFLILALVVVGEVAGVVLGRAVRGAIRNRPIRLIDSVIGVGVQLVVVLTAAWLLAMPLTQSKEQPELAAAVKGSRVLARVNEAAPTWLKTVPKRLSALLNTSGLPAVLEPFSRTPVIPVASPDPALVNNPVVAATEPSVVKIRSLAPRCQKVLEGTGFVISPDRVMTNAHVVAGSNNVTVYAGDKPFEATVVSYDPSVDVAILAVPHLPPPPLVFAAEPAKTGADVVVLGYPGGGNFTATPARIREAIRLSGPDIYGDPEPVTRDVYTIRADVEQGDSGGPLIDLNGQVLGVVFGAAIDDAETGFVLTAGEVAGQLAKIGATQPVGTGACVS
SSB-PriA inh: blocks PriA binding to SSB C-terminal tail; AlphaScreen SSBct-PriA binding, biotinylated peptide; inhibition, % at 33 µM; 430,000 compounds, 0.6% hits; AID 1272365; in the data active = inhibition mostly above about 37%, no sharp cut-off; inactive = mostly below about 20%;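 also: plate controls were negative control peptide for no effect and reference peptide for full effect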
GDH-TPI inh: counter-screen for M. tuberculosis FBA inhibitors: GDH-TPI coupled enzymes; 360,000 compounds, 1.2% hits; inhibition, % at 4.8 µM; GDH-TPI coupled enzyme counterscreen, NADH absorbance; AID 588335; in the data active = inhibition above about 30%;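 also: 0% = DMSO wells and 100% = wells lacking the enzyme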
Mtb FBA inh: inhibitors of M. tuberculosis fructose-bisphosphate aldolase. P9WQA3. purified M. tuberculosis FBA, fluorescence read-out. inhibition, % at 1 µM. 360,000 compounds, 2.3% hits; in the data active = inhibition above about 27%;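 also: 0% = vehicle and 100% = reference inhibitor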
Mtb betalactam: beta-lactam sensitization of Mtb H37Rv. M. tuberculosis H37Rv growth with meropenem, percent inhibition. inhibition, % at 25 µM. 330,000 compounds, 0.27% hits. AID 434955; call rule not given here;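 also: growth measured after seven days incubation then overnight dye step; 0% = bacteria only wells and 100% = bacteria with antibiotic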
Mtb UGM inh: blocks M. tuberculosis UGM enzyme; P9WIQ1; purified UGM, fluorescence polarization probe displacement; inhibition, % at 10 µM; 320,000 compounds, 0.06% hits; in the data active = inhibition above about 10%, passing the limit was not always enough; inconclusive = no clear call, values can overlap the other calls
The depositor's hits bear a star; i = inactive; u = inconclusive; x = not tested or not shown; + = active, no number; ! = not active in a repeat. Hits are enriched below; roughly 3.2% of the tested compounds scored in any of these assays.

SMILES	Rv3671c inh	SSB-PriA inh	GDH-TPI inh	Mtb FBA inh	Mtb betalactam	Mtb UGM inh
Nc1ccc(-c2nc3ccccc3[nH]2)cc1	-5.5	-8.0	22.6	117.3*	-3.5	0.2
CCc1cc(=O)oc2c3c(cc(OCC(=O)NCc4ccccn4)c12)OC(C)(C)CC3	-6.1	-2.9	9.8	188.9*	-1.9	3.0
CN(C)Cc1cc(CN(C)C)c(O)c(CCc2ccccc2)n1	3.7	4.9	-3.7	1.2	-11.2	2.0
N#Cc1nccnc1N1CCC(CNC(=O)c2csc(-c3ccccc3)n2)CC1	x	0.0	x	x	x	x
COc1ccc(C=NNc2nc(C)c([N+](=O)[O-])c(N(C)c3ccccc3)n2)cc1OC	x	-6.0	x	x	x	x
COC(=O)/C(=C\C=C\c1ccccc1)NC(=O)c1ccccc1	3.2	-22.8	22.8	-2.5	-3.1	3.3
COc1ccc(C2=NN3C(=O)c4c(ccc(OC)c4OC)C3C2)cc1 (stereo not given)	2.0	-20.5	36.2*	1.3	64.6	1.7
COCCNC(=O)Nc1ccc2nc(-c3cccs3)c(-c3cccs3)nc2c1	-20.7	-15.6	14.9	5.9	77.5	4.0
CCOC(=O)C1CCC(C(=O)OCC)N1c1ccc(C=O)cc1 (stereo not given)	x	x	32.7*	2.0	x	x
O=C(c1ccco1)N1N=C(c2cccs2)CC1c1ccc2nccnc2c1 (stereo not given)	x	6.0	x	x	x	x
COc1ccc(-c2cc(C(=O)N3CCCCC3)c3ccccc3n2)cc1	-1.2	-9.1	12.2	128.0*	19.4	3.9
Cc1cccc(/C=C/C(=O)c2ccc([N+](=O)[O-])o2)c1	-9.4	1.9	29.1	3.2	99.8	3.9
Cc1cc(OC(C)C(=O)N2CCN(c3ccccc3)CC2)c2c(C)c(C)c(=O)oc2c1 (stereo not given)	0.8	3.6	4.3	8.4	-5.7	-0.6
Cc1ccccc1-c1nc(C)c(CNC(=O)COc2ccc3c(c2)OCO3)s1	x	9.0	x	x	x	x
CSc1ccc2nc(N3CCN(C(=O)Cc4ccc5ccccc5c4)CC3)sc2c1	x	-17.0	x	x	x	x
CCCC(=O)Nc1ccc2nn(-c3ccc(OC)cc3)nc2c1	-10.7	-8.0	24.8	+	18.5	2.9
CCOC(=O)c1sc(NC(=O)/C=C/c2ccc([N+](=O)[O-])s2)nc1C	x	-2.0	x	x	x	x
CC(C)(NO)C(=NO)c1ccccc1	x	-11.2	x	x	x	x
Cc1ccsc1C=NNC(=O)Nc1ccccc1	x	11.8	x	x	x	x
C=CCSc1nc(N)c(C(=O)Nc2ccccc2OC)cc1C(=O)Nc1ccccc1	-3.2	7.4	37.3*	2.5	1.1	-0.2
Cc1nc2cc(NC(=O)CCCS(=O)(=O)Cc3ccccc3)ccc2s1	x	-4.0	x	x	x	x
O=C(Nc1cccc(N2CCCS2(=O)=O)c1)c1ccccc1Br	x	-8.0	x	x	x	x
CCN1CCN(C(=O)c2cc(-c3ccco3)nc3ccccc23)CC1	6.4	-2.9	11.6	130.4*	2.3	-0.3
Nc1nccnc1C(=O)OCC(=O)NNC(=O)c1ccccc1	4.7	-6.4	12.0	159.7*	-16.1	0.4
COP(=O)(OC)c1nc(-c2cccc3ccccc23)oc1NCCc1ccccc1	-2.5	-10.2	13.7	+	5.0	1.1
SMILES	Rv3671c inh	SSB-PriA inh	GDH-TPI inh	Mtb FBA inh	Mtb betalactam	Mtb UGM inh
Cc1ccccc1-c1nc(C#N)c(N2CCCC2)o1	x	60.9	x	x	x	x
CC(=NNC(=O)c1cc(-c2cccs2)nc2ccccc12)c1ccccn1	x	85.1*	x	x	x	x
CC(C)(O)C#Cc1ccccc1C(=O)NC(CC(N)=O)C(=O)O (stereo not given)	2.5	-13.4	31.7*	2.3	-6.0	0.6
Cc1nc(C(C)C)c(C(=O)Nc2nc(-c3ccccn3)cs2)s1	x	59.2*	x	x	x	x
Cc1csc2ncc(C(=O)Nc3nc(-c4ccccn4)cs3)c(=O)n12	x	50.6	x	x	x	x
Cc1ccc(C)c(CC(=O)N=c2sc3c(Cl)ccc(C)c3n2C)c1	x	19.0	x	x	x	x
CCN1CCCC1CNC(=O)c1cc2c(-c3ccc(Cl)cc3)nn(C)c2s1 (stereo not given)	-6.7	2.5	4.3	21.7	38.1	0.6
N#Cc1c(C(F)(F)F)cc(-c2ccccc2Cl)[nH]c1=O	-6.0	-16.8	10.1	145.4*	-2.8	1.1
CC(OC(=O)c1c2c(nc3ccccc13)/C(=C\c1ccc3c(c1)OCO3)CCC2)C(=O)Nc1ccc(S(N)(=O)=O)cc1 (stereo not given)	x	8.4	12.1	3.4	x	x
O=C(CN1C(=O)S/C(=C/c2cccs2)C1=O)N1CCOCC1	4.7	-3.6	37.3*	-0.1	-6.6	-0.3
Nc1ccccc1-c1nc2ccccc2[nH]1	-10.3	2.0	11.4	+	2.9	0.2
COc1ccccc1C=NNC(=O)NN=Cc1ccccc1OC	x	6.1	31.5*	-1.6	x	x
O=C(N/N=C/c1c[nH]c2ccccc12)c1cc(Br)ccc1O	12.1	x	31.3*	5.9	-4.2	0.2
COc1ccc(CC(=O)NCC(=O)N=Nc2c(O)[nH]c3ccccc23)cc1	-1.8	-12.9	10.0	-2.6	1.4	-1.9
CC(C)OC(=O)/C(=C/c1ccc2c(c1)c1ccccc1n2C)NC(=O)c1ccccc1	-26.0	1.4	34.5*	-0.3	6.1	0.0
CC1(C)Cc2ccccc2-c2nc(NCCCO)n(-c3ccccc3)c(=O)c21	0.9	3.6	5.7	198.2*	-15.8	-1.1
C=CCOc1c(Br)cc(CNc2ccc(NC(=O)C(C)C)c(OC)c2)cc1OC	3.1	42.1*	4.2	0.6	-7.1	-0.2
CC(=O)COc1ccc2c3c(c(=O)oc2c1C)CCCCC3	9.1	-1.5	16.2	115.2*	74.0	2.4
CCOc1ccc(S(=O)(=O)NCC2CCCO2)c2ccccc12 (stereo not given)	-6.2	-5.3	-5.6	-0.2	-0.7	1.0
O=C(/C=C/c1cccs1)c1cccs1	x	2.0	x	x	x	x
COc1ccc(-c2cc(C(=O)N3CCCCC3)c3ccccc3n2)cc1OC	0.2	-7.1	21.2	6.8	u	-0.7
COc1ccc(NC(=O)C(=O)NNC(=O)c2cccs2)c(OC)c1	-1.9	-20.0	36.2*	1.4	75.4	-1.7
Oc1ccccc1N=Nc1ccccc1O	x	41.3	7.1	0.4	x	x
CCc1cc(=O)oc2c3c(cc(OCC(=O)Nc4cccnc4)c12)OC(C)(C)CC3	-6.3	-7.4	23.5	34.2*	3.0	-1.9
O=C1CCCC2=C1C(c1ccncc1)Nc1ccccc1N2 (stereo not given)	11.1	-2.8	23.6	9.1	-1.4	-1.3
SMILES	Rv3671c inh	SSB-PriA inh	GDH-TPI inh	Mtb FBA inh	Mtb betalactam	Mtb UGM inh
CN(C)S(=O)(=O)c1ccc(C(=O)N(CC(F)(F)F)C2CCOCC2)cc1	x	-2.0	x	x	x	x
CCOC(=O)Cc1c(C)nc2c(-c3ccc(Cl)cc3)c[nH]n2c1=O	0.4	-15.2	21.2	56.0*	98.2	-1.0
C=CCNC(=O)CSc1nc2sc3c(c2c(=O)n1CCC)CCC3	9.0	-10.0	3.0	-0.2	1.9	-0.8
CCOC(=O)c1ccc(-c2c(-c3ccccc3OC)oc3ccccc23)cc1F	-3.1	-50.4	15.1	28.1*	7.8	0.3
Cc1ccc(CN2CCSc3ccc(C(=O)NCCCN4CCOCC4)cc32)cc1	1.7	17.7	8.6	162.0*	1.5	-3.1
Cc1cc(S(=O)(=O)N2CCN(c3ccc(-c4ccccc4)nn3)CC2)ccc1F	x	-3.0	x	x	x	x
COCCNc1cc(C)nc2c3c(C)cc(C)nc3nn12	-0.8	-14.3	4.5	+	-15.6	3.1

Bioassay records: PubChem, several laboratories
